Data on 15 compounds can be found in PubChem BioAssay (NCATS).

Values joined by “and” are separate entries in the source; they are usually repeats but may differ in a detail not shown here. Equal entries are not always repeated. Inconclusive results are not listed. Values without a mark were called inactive. Active and inactive are the calls of the source. Calls follow the shape of the dose curve; as a rule, active = well fitted inhibition curve with a large enough effect; inconclusive = small, poorly fitted or top-dose-only effect; inactive = flat fitted curve, though single readings scatter.

The test system of one experiment is CRL-7250. In words: Cytotoxic Profiling of Annotated Libraries Using Quantitative High-Throughput Screening (AID 1296008). The note with it: Five cell lines viability, CellTiter-Glo ATP luminescence, 48-72 h; max response: hits give low values. Put shortly:
(§1)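 Cytotoxicity was measured as CellTiter-Glo ATP luminescence, read after 10 min at room temperature. Compound treatment of the cells lasted 48 or 72 hr at 37 degrees Celsius in a qHTS format.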

For another experiment, the system named is HEK293. The description is as above. The note with it: Five cell lines viability, CellTiter-Glo ATP luminescence, 48-72 h; max response: hits give low values. The essentials:
as §1
In general terms: ATP-based viability assays read luminescence as a measure of living cells.

Experiment [1] has as its system HaCat. The description is as above. The conditions noted are these: Five cell lines viability, CellTiter-Glo ATP luminescence, 48-72 h; max response: hits give low values. Put shortly: as §1
A further experiment concerns KB-3-1. The description is as above. The note with it: Five cell lines viability, CellTiter-Glo ATP luminescence, 48-72 h; max response: hits give low values. The essentials: as §1
The subject of a further experiment is NIH3T3. Described as above. The conditions noted are these: Five cell lines viability, CellTiter-Glo ATP luminescence, 48-72 h; max response: hits give low values. Put shortly: as §1
For the next experiment, the system named is MCC-13. Put plainly: qHTS assay to identify novel small-molecules to repurpose for Merkel cell carcinoma treatment (AID 1296009). The conditions noted are these: MCC and control cell lines, CellTiter-Glo viability, 72 h; series mostly up to 46 µM. The essentials:
(§2)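 After compound transfer in DMSO, plates were kept 72 hr at 37 degree celsius. Luminescent ATP signal from CellTiter-Glo served as viability measure, normalized against DMSO and no-cell controls.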
In general terms: Quantitative high-throughput screening tests each substance at several concentrations.

In experiment [2] the test system is HACAT. Described as above. The note with it: MCC and control cell lines, CellTiter-Glo viability, 72 h; series mostly up to 44.8 µM. Put shortly:
as §2

The next experiment has as its system HEK293T. Described as above. The conditions noted are these: MCC and control cell lines, CellTiter-Glo viability, 72 h; at 44.8 µM (top of the series) unless noted. Put shortly:
as §2

In another experiment the test system is MCC-26. Described as above. The conditions noted are these: MCC and control cell lines, CellTiter-Glo viability, 72 h; series mostly up to 46 µM. Put shortly: as §2
% is scaled to controls: 0 for no effect and ±100 for the full control effect; potency is read from the fitted curve at half-maximal effect.
Also: nearly all actives have a fitted effect of over 60% in size.

In the case of `CCn1nnc2c(N3CCOCC3)nc(-c3ccc(NC(=O)Nc4ccc(C(=O)N5CCN(C)CC5)cc4)cc3)nc21`, the Potency in the experiment on CRL-7250 is 65.1 nM (active); with HEK293, 206 nM (active); with HaCat [1], 662 nM (active) and 1.16 µM (active); with KB-3-1 it was 11.8 nM (active) and 146 nM (active); with NIH3T3, 0.517 µM (active). The Potency entry with MCC-13 is “inactive”.
For `O=c1c2ccccc2nc2n1CCc1c-2[nH]c2ccccc12`, the max response with CRL-7250 is 3.31%; in the experiment on HEK293, -12.5%; with HaCat [1], -7.58%; in the experiment on KB-3-1 it was 4.3% and 8.09%; in the experiment with NIH3T3, 0.849% and 0.542%. For the same compound, in the experiment with HaCat [1], the compound was classed as inactive. The Potency result in the experiment on HACAT [2] and with MCC-13 was “inactive” each time.
Consider `CC(C)(C)c1cnc(CSc2cnc(NC(=O)C3CCNCC3)s2)o1`, for which the Potency was 132 nM (active) in the experiment with CRL-7250; 418 nM (active) with HEK293; 1.32 µM (active) in the experiment on HaCat [1]; 0.332 µM (active) in the experiment on KB-3-1; 3.32 µM (active) in the experiment with NIH3T3.
Turning to `CC1(C)CC(=O)c2c(C(F)(F)F)nn(-c3ccc(C(N)=O)c(NC4CCC(OC(=O)CN)CC4)c3)c2C1` (stereo not drawn), the Potency is 469 nM (active) and 231 nM (active) with CRL-7250; 118 nM (active) and 58 nM (active) in the experiment on HEK293; 2.35 µM (active) and 517 nM (active) with HaCat [1]; 0.105 µM (active) with KB-3-1; 418 nM (active) and 366 nM (active) in the experiment with NIH3T3.
On to `O=C(C=Cc1c(C(=O)O)[nH]c2cc(Cl)cc(Cl)c12)Nc1ccccc1`, for which the compound was classed as inactive in the experiment with CRL-7250, in the experiment with HEK293 and in the experiment on HEK293T. Moreover, the max response in the experiment on HaCat [1] is -0.315%; in the experiment on KB-3-1, 3.7%; in the experiment on NIH3T3 it was 1.73%. The Potency result in the experiment with MCC-13 is “inactive”.
In the case of `CC(=O)Nc1nc(C)c(-c2ccc(Cl)c(S(=O)(=O)NCCO)c2)s1`, the Potency was 1.66 µM (active) and 13 µM (active) in the experiment with CRL-7250; 4.18 µM (active) and 11.6 µM (active) in the experiment with HEK293; 6.51 µM (active) with HaCat [1]; 9.35 µM (active) with KB-3-1; 3.32 µM (active) and 2.59 µM (active) in the experiment with NIH3T3.
As to `Cc1nc2cnc3ccc(C#Cc4cccnc4)cc3c2n1-c1ccc(C(C)(C)C#N)cc1`, the Potency in the experiment on CRL-7250 is 46.9 nM (active); in the experiment on HEK293, 74.3 nM (active); in the experiment with HaCat [1], 1.18 µM (active); in the experiment on KB-3-1, 0.0935 µM (active); in the experiment with NIH3T3 it was 0.148 µM (active).
For `CNC(=O)c1ccccc1Nc1nc(Nc2ccc(N3CCOCC3)cc2OC)ncc1Cl`, the Potency in the experiment with CRL-7250 was 7.43 µM (active) and 4.11 µM (active); with HEK293, 3320 nM (active); in the experiment with HaCat [1], 2.96 µM (active) and 2.31 µM (active); in the experiment with KB-3-1 it was 2.64 µM (active) and 1.3 µM (active); in the experiment with NIH3T3, 1.05 µM (active).
For `Cn1cc(-c2[nH]c3cc(NC(=O)[C@H](N)C4CCCCC4)cc4c3c2C=NNC4=O)cn1`, the Potency was 1.87 µM (active) and 2.59 µM (active) in the experiment on CRL-7250; 3.32 µM (active) and 5.8 µM (active) with HEK293; 5.9 µM (active) and 4.11 µM (active) in the experiment on KB-3-1; 14.8 µM (active) with NIH3T3. Moreover, the max response with HaCat [1] was -8.38%.
Take `CC(=O)SC[C@@H](C)C(=O)N1CCC[C@H]1C(=O)N[C@@H](Cc1ccccc1)C(=O)O`: the max response is 1.31% with CRL-7250, 1.63% in the experiment on HaCat [1], 2.35% with KB-3-1 and 0.0761% in the experiment on NIH3T3. Also, the result in the experiment on HEK293 and in the experiment with HEK293T was inactive. In the experiment on MCC-13, the Potency entry was “inactive”.
For the compound `COc1ccc(-n2nc(C(N)=O)c3c2C(=O)N(c2ccc(N4CCCCC4=O)cc2)CC3)cc1`, the max response in the experiment on CRL-7250 was -14% and -8.05%; in the experiment with HEK293, 2.24%; in the experiment with HaCat [1], -4.25%; in the experiment on KB-3-1, 6.22% and -0.472%; in the experiment with NIH3T3 it was -1.07% and 4.24%. Moreover, the compound was classed as inactive in the experiment with HaCat [1]. Besides, the Potency entry in the experiment with HACAT [2], with MCC-13 and in the experiment on MCC-26 was “inactive” each time.
In the case of `CC1=C(CO)C(=O)O[C@@H]([C@@H](C)[C@H]2CC[C@H]3[C@@H]4C[C@H]5O[C@]56[C@@H](O)C=CC(=O)[C@]6(C)[C@@H]4CC[C@]23C)C1`, the Potency in the experiment on CRL-7250 was 1480 nM (active); in the experiment on HEK293 it was 332 nM (active); with HaCat [1], 2.64 µM (active); in the experiment with KB-3-1 it was 1.05 µM (active); with NIH3T3 it was 2.09 µM (active); in the experiment with MCC-13 it was 662 nM (active).
On to `CC(C)(C)OC(=O)Nc1ccc(-c2cc(C(=O)NCCCCCCC(=O)NO)no2)cc1`, for which the Potency is 16600 nM (active) in the experiment with CRL-7250; 7430 nM (active) with HEK293; 20.9 µM (active) with HaCat [1]; 8.33 µM (active) in the experiment with KB-3-1; 14.8 µM (active) with NIH3T3; 11800 nM (active) in the experiment on MCC-13. In the experiment on MCC-26, the Potency is 18700 nM (active).
Take `CCOc1cc2ncc(C#N)c(Nc3ccc(F)c(Cl)c3)c2cc1NC(=O)C=CCN(C)C`: the Potency in the experiment on CRL-7250 is 105 nM (active); in the experiment on HEK293, 1870 nM (active); in the experiment on HaCat [1], 0.0166 µM (active); with KB-3-1 it was 5.9 µM (active); with NIH3T3, 1.48 µM (active); in the experiment with MCC-13, 23500 nM (active). Besides, the Potency in the experiment with MCC-26 is 14800 nM (active).
In the case of `COc1cc2c(Oc3ccc(NC(=O)C4(C(=O)Nc5ccc(F)cc5)CC4)cc3F)ccnc2cc1OCCCN1CCOCC1`, the Potency with CRL-7250 was 10.5 µM (active) and 8.2 µM (active); in the experiment with HEK293 it was 8.33 µM (active) and 18.4 µM (active); in the experiment on HaCat [1] it was 4.18 µM (active) and 6.51 µM (active); in the experiment on KB-3-1, 1.32 µM (active) and 2.91 µM (active); with NIH3T3 it was 526 nM (active) and 731 nM (active); in the experiment with MCC-13 it was 14800 nM (active).
